This passage reports growth results from PubChem BioAssay (NCI).

Where “and” joins values, the source holds several entries; their conditions need not be identical. Identical values can stand only once. The panel holds about 83,000 compounds, 20% with a hit somewhere; the sample as a whole holds those more often.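 Interpretation: 100, growth as untreated; towards 0, rising growth inhibition; 0, no net growth; 0 to -100, cell death. Compounds scoring below 10 were considered active.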 Unmarked numbers belong to inactive results. Calls of active or inactive are those of the source.

The subject of the experiment is MDA-MB-468 breast. As to the kind of experiment: NCI-60 one-dose screen, 48 h (100 = growth as untreated, 0 = no growth, -100 = all killed). As to conditions: 10 µM unless noted.
Consider `CC(=O)NC(Cc1ccccc1)C(=O)Oc1ccc2ccccc2c1` (stereo not given), for which the growth was 107% and 119%.

On to `CCOC(=O)[C@@H](Cc1ccccc1)NC(=O)c1[nH]c2ccc(Cl)cc2c(=O)c1C`, for which the growth was 78%.

Regarding `COc1cc(-c2nc(SCC(C)C)nc(Nc3cccc4ccccc34)c2C#N)cc(OC)c1OC`, the growth is 116%.

For the molecule `CSc1nn2c(-c3cc4cc(Br)ccc4oc3=O)ccnc2c1C#N`, the growth was 109%.

`COc1cc(/C=C2\CCCC3=C2N=C2SC(C)=CN2C3c2cc(OC)c(OC)c(OC)c2)cc(OC)c1OC` (stereo not given): the growth is -20.7% (active).

As to `CCN(CC)c1ccc(/C=C\c2cc(C)c3cc(C)ccc3n2)cc1`, the growth was 1.26% (active).

`COc1ccc(-c2nc(-c3ccccc3)c(-c3ccccc3)n2C2CC2)cc1OC1CCCCC1`: the growth was 58.8%.

Turning to `C=C1C(=O)O[C@H]2[C@H]1CC/C(CNS(=O)(=O)c1ccc3ccccc3c1)=C\CC[C@@]1(C)O[C@@H]21`, the growth is -54% (active).

Take `CCOC(=O)c1sc(NC(=O)COc2cccc(/C=C3\Cc4ccc(Cl)cc4C3=O)c2)nc1C`: the growth was 118%.

For the molecule `N#CC(=S)Nc1ccc(Cl)c(Cl)c1`, the growth is -5.08% (active).

Regarding `O=c1ncc(-c2ccc(C(F)(F)F)cc2)c(NC2CCCCCC2)[nH]1`, the growth is 11.8%.

For the molecule `CCOC(=O)c1cc(C(=O)c2cc(OC)c(OC)c(OC)c2)n2c1ccc1c3cccnc3ccc12`, the growth is 61.5%.

In the case of `CCOC(=O)CC1CSC(N/N=C/c2ccc(-n3cccn3)cc2)=N1` (stereo not given), the growth is 95.3%.

For the molecule `COC[C@]12CC[C@@H](C)[C@H](C)[C@H]1C1=CC[C@@H]3[C@@]4(C)CCCNC(C)(C)[C@@H]4CC[C@@]3(C)[C@]1(C)CC2`, the growth was -6.6% (active).

As for `Cc1ccc(O)c(N)c1`, the growth is 98.9%.

Turning to `CCCCS(=O)(=O)c1cc(Nc2ccc(O)c3c2C(=O)c2ccccc2C3=O)ccc1C`, the growth is 76.4%.

As to `NC1CCC(C(=O)O)CC1` (stereo not given), the growth was 99.8% and 107%.

On to `O=c1cc(N2CCOCC2)oc2c(-c3ccc4c(c3)OCCO4)csc12`, for which the growth was -4.24% (active).

In the case of `COC(=O)C1(C(=O)OC)C2C(=O)C3C(C21)C3(C(=O)OC(C)(C)C)C(=O)OC(C)(C)C` (stereo not given), the growth was 99.4%.

Regarding `O=C(O)c1ccccc1C(=O)Nc1ccc(Cl)cc1`, the growth was 120%.

Regarding `O=C1N/C(=N/N=C(c2ccccc2)c2ccccc2)S/C1=C\c1ccc(Br)cc1`, the growth was 103%.

As to `CC(=O)Nc1cc(N2CCOCC2)c2nc(NC(=O)c3[nH]c(C)c(Cl)c3Cl)sc2c1`, the growth was 47.7%.

For the molecule `Cc1cc2nc3c4ccccc4n(CCN(C)C)c3nc2cc1C`, the growth was -12.1% (active).

As to `Nc1nc(N)c2c(n1)NC(c1ccc(C(F)(F)F)cc1)CC(c1ccc(Nc3nc(NCCO)nc(N4CCOCC4)n3)cc1)=N2` (stereo not given), the growth was 68.3%.

Turning to `COc1cc(-c2cc(/C=C3\C(=O)Nc4cc(Cl)ccc43)[nH]n2)cc(OC)c1OC`, the growth was 58.3%.

Turning to `COc1cc2ncnc(Oc3ccc(NC(=O)Nc4ccc(C5(C#N)CCCC5)cc4)c4ccccc34)c2cc1OC`, the growth was 38.2%.

As for `Cc1ccc(C(=O)c2ccc(CC(=O)NN3C(=O)c4ccccc4C3=O)n2C)cc1`, the growth was 93%.

For the molecule `OC(COc1ccccc1Cl)CN1CCN(c2ccc(Cl)cc2)CC1` (stereo not given), the growth is 95.7%.

`Nc1c(C(=O)c2ccc(F)cc2)sc2nc3c(cc12)CCCC3`: the growth was 59.9%.

For the molecule `O=[N+]([O-])c1ccc(NCSc2ccc(Cl)cc2)cc1`, the growth is 98.6%.

For `S=C1CCSC(=S)N1CCCN1C(=S)CCSC1=S`, the growth was 37.8%.

Consider `O=C1/C(=C/c2ccc(Br)cc2)COc2ccc(O)cc21`, for which the growth was 89%.

As to `COc1ccc(-c2cc(-c3nnc(SCC(=O)Nc4ccc(C(C)=O)cc4)o3)c3ccccc3n2)cc1`, the growth was 45.5%.

For `COc1ccc(/C=N/NC(=O)c2c(N)nn(C)c2Nc2ccccc2)cc1`, the growth was -1.26% (active).

For the molecule `Cc1cc(Cl)nc(N(CCCNc2ccnc3cc(Cl)ccc23)Cc2cccs2)n1`, the growth is -30.1% (active).

Regarding `N#CCCCCCn1c2ccccc2c2c3c(c4c5ccccc5[nH]c4c21)C(=O)N(O)C3=O`, the growth is -32% (active).

In the case of `COc1ccc2nc3cc(Cl)ccc3c(NCCCNCCC(C)O)c2c1` (stereo not given), the growth was -54% (active).

With `C/C(=C(/c1ccc(O)cc1)c1ccc(OCCN(C)C)cc1)c1ccc(Cl)cc1`, the growth was 22.2%.

As to `C#CC[C@@H]1C[C@]2(C)[C@H]3CC=C4[C@H]5[C@@H](C)[C@H](C)CC[C@]5(C(=O)NCCCN5CCN(CCCN)CC5)CC[C@@]4(C)[C@]3(C)CC[C@H]2C(C)(C)[C@H]1OC(C)=O`, the growth is -72.9% (active).

With `CC(=O)O[C@H]1[C@H](CC#CC#CC[C@@H]2C[C@]3(C)[C@H]4CC=C5[C@H]6[C@@H](C)[C@H](C)CC[C@]6(C(=O)NCCN(CCN)CCN)CC[C@@]5(C)[C@]4(C)CC[C@H]3C(C)(C)[C@H]2OC(C)=O)C[C@]2(C)[C@H]3CC=C4[C@H]5[C@@H](C)[C@H](C)CC[C@]5(C(=O)NCCN(CCN)CCN)CC[C@@]4(C)[C@]3(C)CC[C@H]2C1(C)C`, the growth is 1.36% (active).
